Source: PubChem BioAssay
14-3-3 PPI: alters human 14-3-3 gamma binding to Raf peptide. inhibition, % at 40 µM. hit rate 0.19% among 160,000. FP, 14-3-3gamma / TMR-pS259-Raf peptide binding. AID 422; in the data active = inhibition above about 30%
Target sequence (P61981 whole entry, looked up): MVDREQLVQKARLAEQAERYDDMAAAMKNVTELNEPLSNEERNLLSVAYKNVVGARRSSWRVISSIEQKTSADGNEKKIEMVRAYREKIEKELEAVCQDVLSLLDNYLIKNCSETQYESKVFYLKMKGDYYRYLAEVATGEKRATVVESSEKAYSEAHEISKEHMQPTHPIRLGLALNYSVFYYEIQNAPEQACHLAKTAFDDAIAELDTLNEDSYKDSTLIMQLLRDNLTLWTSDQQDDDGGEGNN
Large screens that a line does not name were inactive. Only a selection was taken, and hits are over-represented in it overall.

O=C(NCc1ccccc1Cl)c1cc2n(n1)C(C(F)(F)F)CC(c1ccc(Cl)cc1)N2 (stereo not drawn)	none
CC1=C(C(=O)OCC(F)(F)F)C(c2cccc(Oc3ccccc3)c2)NC(=O)N1 (stereo not drawn)	none
O=C(CCN1C(=O)c2ccccc2C1=O)NCc1ccccn1	14-3-3 PPI 177
COCCCNC(=O)c1cccn2c(=O)c3cc4ccccc4cc3nc12	none
Cc1ccc(S(=O)(=O)N(CCc2ccccc2)CC(=O)Nc2ccc(Cl)cc2C)cc1	none
C=COCCN1CCOCC1	none
O=[N+]([O-])c1cc(NC2OCC(O)C(O)C2O)cc(Sc2ccccc2)c1 (stereo not drawn)	none
CCc1ccc(N2COc3ccc4cc(Br)ccc4c3C2)cc1	none
Cc1cccc(N(CC(=O)Nc2c(C)cccc2C)S(=O)(=O)c2ccccc2)c1C	none
CCSc1nnc2c(n1)OC(c1ccc(C(=O)O)cc1)Nc1ccccc1-2 (stereo not drawn)	none
CCCC(=O)N(c1ccc2oc(C)c(C(=O)OC)c2c1)S(=O)(=O)c1cc(C)c(C)cc1C	none
O=C1CC(NCCc2ccccc2)C(=O)N1c1ccccc1 (stereo not drawn)	none
O=c1c2c3c(sc2ncn1Cc1cccc(Br)c1)CCCC3	none
Clc1ccccc1C1C=C(c2cccs2)Nc2nnnn21 (stereo not drawn)	none
CCOC(=O)c1c(NC(=O)CN2CCOCC2)sc2c1CCCC2	none
CSc1nnc2c(n1)OC(c1ccccc1F)Nc1ccc(Br)cc1-2 (stereo not drawn)	none
O=[N+]([O-])c1ccc(O)c(C=Nc2cc(C(F)(F)F)ccc2N2CCCCC2)c1	none
O=C(Nc1c2c(nn1-c1cccc(Cl)c1)CSC2)c1cccs1	none
COc1cc(C2C3=C(CCCC3=O)N(CC(=O)O)C3=C2C(=O)CCC3)ccc1OCc1ccc(Cl)cc1	none
CCOc1ccc2[nH]c(=O)c(CN(CC3COCCO3)C(=O)C3CC3)cc2c1 (stereo not drawn)	14-3-3 PPI 39.5
COc1ccc(OC(=O)c2c(-c3ccccc3Cl)noc2C)cc1	none
CCCCSc1nnc2c(n1)OC(c1cccnc1)Nc1ccc(Br)cc1-2 (stereo not drawn)	none
O=C(CCN1C(=O)c2ccccc2C1=O)NCc1ccncc1	none
Cc1sc2c(c1C)c(=O)n(Cc1ccccc1)c(=O)n2Cc1ccc([N+](=O)[O-])cc1	none
COCCNC(=O)CCn1c(=S)oc2ccccc21	none
O=C1CN(CCc2ccccc2)CC(=O)N1CCc1ccccc1	14-3-3 PPI 166
Cc1ccc(C2=CC(c3ccc(C)cc3)n3nnnc3N2)cc1 (stereo not drawn)	none
Oc1ccc2ccccc2c1C=Nc1nc2c(s1)CCCC2	14-3-3 PPI 36.1
COC(=O)CCC(=O)Nc1cc(C)ccc1C	none
CC(=O)Nc1ccc(S(=O)(=O)Nc2cccc(NC(C)=O)c2)cc1	none
CC(C)CCN1C(=O)CCC1(C)C(=O)NC1CCCCC1 (stereo not drawn)	none
Cc1ccc(C2C=C(c3cccs3)Nc3nnnn32)cc1 (stereo not drawn)	14-3-3 PPI 37.3
COC(=O)c1ccc(N2C(=O)CSC23C(=O)Nc2ccccc23)cc1 (stereo not drawn)	none
O=C(CN1C(=O)c2ccccc2C1=O)NCc1ccccn1	none
CCn1cc(C(=O)NCc2ccco2)c(=O)c2cc(S(=O)(=O)N3CCCCCC3)ccc21	none
Cc1nc2cc(C(=O)O)ccc2n1-c1ccccc1	none
COc1cc(C)c(C)cc1S(=O)(=O)N1CCCCC1c1cccnc1 (stereo not drawn)	14-3-3 PPI 31
O=C(CC(C(=O)N1CCc2ccccc21)n1ccnc1)NCCc1ccccc1 (stereo not drawn)	none
CSc1nnc2c(n1)OC(C1CC=C(C)CC1C)Nc1ccc(Br)cc1-2 (stereo not drawn)	none
Cc1cccc(N(CC(=O)NC2CCCCC2)S(=O)(=O)c2ccccc2)c1C	14-3-3 PPI 37.6
O=C1CCCC(=O)N1c1ccc(NCc2cccc(F)c2)c([N+](=O)[O-])c1	none
CC(C)(C)c1ccc(OCC(=O)Nc2cccc(-c3nc4ccccc4[nH]3)c2)cc1	none
Cc1ccc(C(=O)Nc2c3c(nn2C(C)(C)C)CS(=O)(=O)C3)cc1	none
COc1ccc(Cl)cc1NC(=O)CCCn1cnc([N+](=O)[O-])n1	none
COc1ccc2nc3oc(C(=O)Nc4ccc(OC)c(Cl)c4)cc3cc2c1	none
O=C(NCCc1ccccc1)c1cccn2c(=O)c3cc(Cl)ccc3nc12	none
